Bioassay records from PubChem.
Many of the other results were omitted from the sample, so hits are more common in it than they were.
S-ASM inh: Inhibitors of Secretory Acid Sphingomyelinase (S-ASM): qHTS; Sphingomyelin phosphodiesterase (Homo sapiens), P17405; placental ASM, HMU-PC fluorogenic substrate, 60 min; Potency, µM (highest dose often 57.5 µM), most hits filed as inhibitors; 340,000 compounds, 0.006% hits
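Human placenta-derived ASM preincubated with compound 10 min at room temperature, then reacted with 9 uM (final) fluorogenic HMU-PC substrate for 60 min at 37 C. Stop solution raises pH to 10; fluorescence read at Ex 386/Em 447 nm.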
LDHA inh: qHTS assay for inhibitors of human lactate dehydrogenase; L-lactate dehydrogenase A chain (Homo sapiens), P00338; purified LDHA, NADH/diaphorase-resazurin fluorescence; hits give low values; activity change, % (values are at about 110 or 230 µM); 480,000 compounds, 0.15% hits; in the data active = activity change below about -30%; inconclusive = mostly about -25% to -30%
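Enzyme activity of human lactate dehydrogenase 5 (2 nM; 0.06 mM NADH, 0.2 mM pyruvate, 5 min, RT) is measured via a resazurin/diaphorase fluorescence readout of residual NADH.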
RGS4 inh: Inhibitors of Regulator of G Protein Signaling (RGS) 4: qHTS; Regulator of G-protein signaling 4 (Homo sapiens), P49798; Transcreener GDP fluorescence polarization, RGS4-accelerated GTP hydrolysis; Potency, µM (highest dose often 114 µM), usual class: inhibitors; 390,000 compounds, 0.039% hits; note: nearly all actives have a fitted effect of over 75% in size
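MLSMR compounds (23 nl, pin-transferred) preincubated 10 min at room temperature with a 500nM (2x) first reagent, then RGS4 at 900nM (2x) plus Transcreener GDP mix added; fluorescence polarization (620/688 nm) read before and after 90 min at 30 °C.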
Mito fusion yeast: qHTS Assay for Small Molecule Inhibitors of Mitochondrial Division or Activators of Mitochondrial Fusion. S. cerevisiae fusion-defective mutant growth rescue, CellTiterGlo 48 h. AID 485298, 2010. Potency, µM (highest dose often 46.1 µM), hits mostly activators. 320,000 compounds, 0.23% hits; note: nearly all actives have a fitted effect of over 45% in size
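Luminescent cell viability in 1536-well qHTS format served as the measure of rescued growth in ts fusion-mutant S. cerevisiae cultured on non-fermentable YPEG for 48 hours at 37C.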
mIDH1 inhibitor: qHTS for Inhibitors of mutant isocitrate dehydrogenase 1 (IDH1): qHTS. Isocitrate dehydrogenase [NADP] cytoplasmic (Homo sapiens), O75874. IDH1-R132H enzyme, NADPH consumption, diaphorase/resazurin fluorescence. Potency, µM (titrated, usually from 76.6 µM), hits mostly inhibitors. 390,000 compounds, 0.093% hits; note: nearly all actives have a fitted effect of over 65% in size
Target sequence (O75874 whole entry R132H, stated change not applied): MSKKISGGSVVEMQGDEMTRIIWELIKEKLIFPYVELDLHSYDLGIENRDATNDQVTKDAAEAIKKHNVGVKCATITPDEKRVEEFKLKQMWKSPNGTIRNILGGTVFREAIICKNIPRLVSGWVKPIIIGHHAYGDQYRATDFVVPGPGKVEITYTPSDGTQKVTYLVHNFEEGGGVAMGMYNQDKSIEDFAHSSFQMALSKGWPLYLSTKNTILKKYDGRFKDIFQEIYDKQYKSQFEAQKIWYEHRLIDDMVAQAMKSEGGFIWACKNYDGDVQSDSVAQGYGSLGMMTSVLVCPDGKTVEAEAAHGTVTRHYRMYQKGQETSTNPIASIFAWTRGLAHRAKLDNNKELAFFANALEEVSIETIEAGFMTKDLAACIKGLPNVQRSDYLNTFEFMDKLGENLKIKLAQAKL
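IDH1-R132H (0.5 ug/mL dispensed) in pH 7.5 Tris buffer was preincubated 30 min with compound, then given a substrate mix of 0.016 mM NADPH and 2 mM alpha-KG for 80 min at room temperature; remaining NADPH was read by diaphorase/resazurin fluorescence.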
ClpP mod: qHTS Assay for Activators of ClpP | ATP-dependent Clp protease proteolytic subunit (Bacillus subtilis (strain 168)), P80244 | purified B. subtilis ClpP, FRET peptide cleavage, 20 min | Potency, µM (titrated, usually from 57.5 µM) | 340,000 compounds, 1.9% hits | AID 651965, 2013; active = well fitted falling curve with a large enough effect; inconclusive = small, poorly fitted or top-dose-only effect; inactive = no such curve, though single readings can be large or run the other way; note: the source files actives as falling curves though it sought activators and does not explain the sign; nearly all actives have a fitted effect of over 65% in size
Target sequence (P80244 whole entry, looked up): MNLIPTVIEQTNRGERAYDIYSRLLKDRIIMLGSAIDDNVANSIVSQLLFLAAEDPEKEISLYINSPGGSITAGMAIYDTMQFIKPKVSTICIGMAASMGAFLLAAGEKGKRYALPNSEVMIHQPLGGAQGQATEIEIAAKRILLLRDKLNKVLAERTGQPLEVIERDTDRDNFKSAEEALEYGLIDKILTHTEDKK
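FRET quenching reversal measured ClpP activation: 10 microg/mL B. subtilis ClpP at pH 8 with the FRET-FV decapeptide, read at 430 nm after 320 nm excitation. The 20-min minus 0-min signal was scaled between DMSO/no-enzyme wells and ADEP (5.8 microM final).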
Each line names hits and unclear results; the compound was inactive in the other large screens. Unless noted, calls come from the whole dose curve; as a rule, active = well fitted curve in the direction sought with a large enough effect; inconclusive = small, poorly fitted or top-dose-only effect, or another doubt; inactive = no such curve, though single readings can be large; an effect the other way counts as inactive or inconclusive.

Nc1c(C(=O)NCc2ccccc2)c2nc3ccccc3nc2n1-c1ccc2c(c1)OCO2	ClpP mod 22µM
O=C1CSC(c2ccc(F)cc2)N1c1nc2ccccc2s1 (stereo not given)	Mito fusion yeast 13µM
CC(C)(C)OC(=O)NC(Cc1ccccc1)C(=O)Nc1ccccc1 (stereo not given)	none (no result: S-ASM inh, RGS4 inh, Mito fusion yeast, mIDH1 inhibitor, ClpP mod)
CC(=O)N1CCCc2cc(S(=O)(=O)NC(C(=O)NC(C)c3ccccc3)C(C)C)ccc21 (stereo not given)	none
Cc1ccc(S(=O)(=O)N2CCOCC2)cc1NC(=O)COc1ccc2c(C)cc(=O)oc2c1	ClpP mod 32µM
O=C(/C=C/c1ccc(Cl)cc1)c1ccc(O)cc1	none (no result: S-ASM inh, RGS4 inh, Mito fusion yeast, mIDH1 inhibitor, ClpP mod)
CCOc1ccccc1Cn1c(=O)oc2ccc(C)cc21	ClpP mod 25.1µM
CS(=O)(=O)Nc1nc2n(n1)C(c1ccccc1)C=C(c1ccc(Br)cc1)N2 (stereo not given)	ClpP mod 8.91µM
COc1cc(-c2nnc(-c3cc(-c4ccccc4)nc4ccccc34)o2)cc(OC)c1OC	none (no result: Mito fusion yeast, ClpP mod)
CCOC(=O)c1cc2c(=O)n3ccccc3nc2n(CCCOC)c1=NC(=O)C(C)(C)C	ClpP mod 28.2µM
O=C(NCc1ccc(Cl)cc1)c1cc2ccccc2oc1=O	ClpP mod 20µM
Cn1c(=O)c2c(-c3ccccc3Cl)n(Cc3ccc(Cl)cc3)cc2n(C)c1=O	mIDH1 inhibitor inconclusive, ClpP mod 25.1µM (no result: S-ASM inh, Mito fusion yeast)
CCCCNC(=S)N(Cc1c(C)noc1C)c1ccccc1	ClpP mod 4µM
CCC(C)NC(=O)CCc1nnc2n(CCc3ccccc3)c(=O)c3ccccc3n12 (stereo not given)	none (no result: S-ASM inh, RGS4 inh, Mito fusion yeast, mIDH1 inhibitor, ClpP mod)
Cc1ccc(/C(=N\O)c2oc3c(C)c4oc(=O)cc(C)c4cc3c2C)cc1	Mito fusion yeast 7.1µM, ClpP mod 25µM
N#Cc1ccc(-c2ccco2)nc1SCc1ccccc1	ClpP mod 10µM
O=C(NCCc1ccc(Cl)cc1)Nc1ccc(Cl)cc1F	none (no result: S-ASM inh, RGS4 inh, Mito fusion yeast, mIDH1 inhibitor, ClpP mod)
Cc1ccc(NC(=O)/C=C/c2cccs2)cc1C	none (no result: S-ASM inh, RGS4 inh, Mito fusion yeast, mIDH1 inhibitor, ClpP mod)
CCSc1nc(-c2ccco2)ccc1C#N	RGS4 inh inconclusive, ClpP mod inconclusive
Cc1cc(C)cc(-n2c(SCC(=O)NCc3ccc(F)cc3)nc3c([nH]c4ccccc43)c2=O)c1	none (no result: S-ASM inh, Mito fusion yeast)
N#Cc1c2n(c3c(-c4ccccc4)ncnc13)CCC2	ClpP mod 31.6µM
O=C(CN1CCOCC1)Nc1ccccc1Sc1ccccc1	none (no result: ClpP mod)
O=C(/C=C/c1cccc(Cl)c1)Nn1c(-c2cccs2)nc2ccccc2c1=O	Mito fusion yeast 16µM (no result: ClpP mod)
COc1ccc(C(=O)O)cc1C12CC3CC(CC(C3)C1)C2	none (no result: S-ASM inh, RGS4 inh, Mito fusion yeast, mIDH1 inhibitor, ClpP mod)
Cc1cc(-c2nc3ccccc3o2)c2ccccc2n1	none
CC[Si](C)(CC)COC(=O)CCC[N+](C)(C)C	none (no result: S-ASM inh, RGS4 inh, Mito fusion yeast, mIDH1 inhibitor, ClpP mod)
O=C(Oc1ccc2c(=O)c(Oc3ccc4ccccc4c3)coc2c1)c1cccnc1	Mito fusion yeast 16µM (no result: S-ASM inh)
CCOC(=O)c1cc2c(=O)n3ccccc3nc2n(CCOC)c1=NC(=O)C(C)(C)Oc1ccc(Cl)cc1	none (no result: S-ASM inh, Mito fusion yeast)
Fc1cnc(N2CCN(c3ccccc3)CC2)nc1N1CCN(c2ccccc2)CC1	ClpP mod 31.6µM (no result: S-ASM inh, Mito fusion yeast)
O=c1oc2c(F)cc(F)cc2cc1S(=O)(=O)c1ccc(F)cc1	ClpP mod 22.4µM (no result: S-ASM inh, Mito fusion yeast, mIDH1 inhibitor)
O=C(O)C1Cc2[nH]cnc2C(c2cccc([N+](=O)[O-])c2)N1 (stereo not given)	none
CC(Oc1ccc(C#N)cc1)C(=O)NC1CCC2CCCCC2C1 (stereo not given)	none (no result: S-ASM inh, RGS4 inh, Mito fusion yeast, mIDH1 inhibitor, ClpP mod)
CC(C)c1ccccc1NC(=O)COC(=O)c1cc(=O)c2ccccc2o1	none (no result: S-ASM inh, RGS4 inh, Mito fusion yeast, mIDH1 inhibitor, ClpP mod)
